# ± gives the standard deviation of the averaged measurements.
# What was measured:
# [1] = test system: E18 rat cortical neuron-glia co-culture; experiment: fiber score / MBP score (myelination specific beyond OL differentiation) (ratio); higher = more myelination-specific MBP alignment; conditions: treatment time: 8 days (DIV5-DIV13)
# How it was run: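 Reported values are fiber score (continuous MBP fiber length per Olig2+ nucleus) divided by MBP score (thresholded MBP area × intensity per Olig2+ nucleus). They come from primary E18 rat cortical co-cultures treated with library compounds at 1 or 5 µM in myelination medium from DIV5 to DIV13, then fixed in 4 % paraformaldehyde, immunostained for MBP and Olig2 with DAPI, and analysed over four 10X fields per well in duplicate wells.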
# [2] = test system: E18 rat cortical neuron-glia co-culture; experiment: myelination (MBP fiber length per Olig2+ nucleus), % of 1 µM DAPT response (DMSO = 0) (% of DAPT); higher = more myelination, active = 50 or more; conditions: treatment time: 8 days (DIV5-DIV13)
# How it was run: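 Rat cortical co-cultures from E18 tissue were dissociated with papain and plated at 20,000 cells/well on 96-well plates coated with poly-d-lysine/laminin. From DIV5 to DIV13, library compounds were added at 1 or 5 µM in myelination medium. After fixation in 4 % paraformaldehyde, cultures were immunostained for MBP and Olig2 and counterstained with DAPI, and four 10X fields were analysed in each of duplicate wells. The myelination value is the length of continuous straight MBP fibers per Olig2+ nucleus, normalised so that 0.1 % DMSO is 0 and a 1 µM positive control is 100.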
structure (smiles),measurement,setting,value
CNC(=O)Oc1ccc2c(c1)[C@]1(C)CCN(C)[C@@H]1N2C [Physostigmine],fiber score / MBP score,[1]; 1 µM,0.593
same,fiber score / MBP score,[1]; 5 µM,0.703
same,myelination,[2]; 1 µM,-13.2 (inactive)
same,myelination,[2]; 5 µM,-9.34 (inactive)
CN1C(=O)COc2c(C(=O)NC3CN4CCC3CC4)cc(Cl)cc21 (configuration not stated) [Azasetron],fiber score / MBP score,[1]; 1 µM,0.754
same,fiber score / MBP score,[1]; 5 µM,0.901
same,myelination,[2]; 1 µM,-6.5 (inactive)
same,myelination,[2]; 5 µM,2.28 (inactive)
O=P1(N(CCCl)CCCl)NCCCO1 (configuration not stated) [Cyclophosphamide],fiber score / MBP score,[1]; 1 µM,0.725
same,fiber score / MBP score,[1]; 5 µM,0.547
same,myelination,[2]; 1 µM,-41 (inactive)
same,myelination,[2]; 5 µM,-54.7 (inactive)
NC(=O)C[S+]([O-])C(c1ccccc1)c1ccccc1 (configuration not stated) [Modafinil],fiber score / MBP score,[1]; 1 µM,0.88
same,fiber score / MBP score,[1]; 5 µM,0.861
same,myelination,[2]; 1 µM,-9.51 (inactive)
same,myelination,[2]; 5 µM,-26.7 (inactive)
CC(C)CC(N(C)C)C1(c2ccc(Cl)cc2)CCC1 (configuration not stated) [Sibutramine],fiber score / MBP score,[1]; 1 µM,0.819 ± 0.34
same,fiber score / MBP score,[1]; 5 µM,1.02 ± 0.064
same,myelination,[2]; 1 µM,-9.43 (inactive)
same,myelination,[2]; 5 µM,-0.392 (inactive)
CNC1=Nc2ccc(Cl)cc2C(c2ccccc2)=[N+]([O-])C1 [Chlordiazepoxide],fiber score / MBP score,[1]; 1 µM,0.994
same,fiber score / MBP score,[1]; 5 µM,0.605
same,myelination,[2]; 1 µM,0.872 (inactive)
same,myelination,[2]; 5 µM,-16.1 (inactive)
CCN(CC)CCOC(=O)C(O)(c1ccccc1)c1ccccc1 [Benactyzine],fiber score / MBP score,[1]; 1 µM,1.18
same,fiber score / MBP score,[1]; 5 µM,1.2
same,myelination,[2]; 1 µM,1.93 (inactive)
same,myelination,[2]; 5 µM,0.796 (inactive)
CC(=O)O[C@H]1C[C@@H]2CC[C@@H]3[C@H](CC[C@@]4(C)[C@H]3C[C@H]([N+]3(C)CCCCC3)[C@@H]4OC(C)=O)[C@@]2(C)C[C@@H]1[N+]1(C)CCCCC1 [Pancuronium],fiber score / MBP score,[1]; 1 µM,0.692
same,fiber score / MBP score,[1]; 5 µM,1.04
same,myelination,[2]; 1 µM,-11 (inactive)
same,myelination,[2]; 5 µM,2.32 (inactive)
Cc1ccc(-c2nc3ccc(C)cn3c2CC(=O)N(C)C)cc1 [Zolpidem],fiber score / MBP score,[1]; 1 µM,0.967
same,fiber score / MBP score,[1]; 5 µM,0.776
same,myelination,[2]; 1 µM,-6.37 (inactive)
same,myelination,[2]; 5 µM,-13.3 (inactive)
COc1cccc(C2(O)CCCCC2CN(C)C)c1 (configuration not stated) [Tramadol],fiber score / MBP score,[1]; 1 µM,0.793
same,fiber score / MBP score,[1]; 5 µM,0.749
same,myelination,[2]; 1 µM,-12.4 (inactive)
same,myelination,[2]; 5 µM,-7.33 (inactive)
CC(C)c1cccc(C(C)C)c1O [Propofol],fiber score / MBP score,[1]; 1 µM,0.782
same,fiber score / MBP score,[1]; 5 µM,0.895
same,myelination,[2]; 1 µM,-3.16 (inactive)
same,myelination,[2]; 5 µM,-2.27 (inactive)
Cc1nnc2n1-c1ccc(Cl)cc1C(c1ccccc1)=NC2 [Alprazolam],fiber score / MBP score,[1]; 1 µM,0.628
same,fiber score / MBP score,[1]; 5 µM,0.823
same,myelination,[2]; 1 µM,-26.1 (inactive)
same,myelination,[2]; 5 µM,-17.4 (inactive)
CN1CC[C@@H](c2ccc(F)cc2)[C@H](COc2ccc3c(c2)OCO3)C1 [N-Methylparoxetine],fiber score / MBP score,[1]; 1 µM,0.423
same,fiber score / MBP score,[1]; 5 µM,0.379
same,myelination,[2]; 1 µM,-58.7 (inactive)
same,myelination,[2]; 5 µM,-60.5 (inactive)
O=C1CC[C@@]2(O)[C@H]3Cc4ccc(O)c5c4[C@@]2(CCN3CC2CC2)[C@H]1O5 [Naltrexone],fiber score / MBP score,[1]; 1 µM,1.3
same,fiber score / MBP score,[1]; 5 µM,0.956
same,myelination,[2]; 1 µM,14.8 (inactive)
same,myelination,[2]; 5 µM,1.8 (inactive)
c1ccc2c(c1)Nc1ccccc1S2 [Phenothiazine],fiber score / MBP score,[1]; 1 µM,0.706
same,fiber score / MBP score,[1]; 5 µM,0.89
same,myelination,[2]; 1 µM,-16.1 (inactive)
same,myelination,[2]; 5 µM,-5.33 (inactive)
c1ccc2c3c([nH]c2c1)CNCC3 [Tryptoline],fiber score / MBP score,[1]; 1 µM,0.757
same,fiber score / MBP score,[1]; 5 µM,0.905
same,myelination,[2]; 1 µM,-12 (inactive)
same,myelination,[2]; 5 µM,-4.44 (inactive)
Cc1ncc2n1-c1ccc(Cl)cc1C(c1ccccc1F)=NC2 [Midazolam],fiber score / MBP score,[1]; 1 µM,0.908
same,fiber score / MBP score,[1]; 5 µM,1.88
same,myelination,[2]; 1 µM,-0.202 (inactive)
same,myelination,[2]; 5 µM,31.1 (inactive)
O=C(O)CCCc1ccc(N(CCCl)CCCl)cc1 [Chlorambucil],fiber score / MBP score,[1]; 1 µM,0.893
same,fiber score / MBP score,[1]; 5 µM,0.615
same,myelination,[2]; 1 µM,-6.49 (inactive)
same,myelination,[2]; 5 µM,-17 (inactive)
